High-throughput results (PubChem BioAssay)
OTUD3 block – blocks human OTUD3 ubiquitin-rhodamine cleavage. Q5T2D3. purified OTUD3, Ub-rhodamine fluorescence, 2 h. inhibition, % at 25 µM. 47,000 tested, 0.7% active
USP28 block – inhibitors of human USP28 deubiquitinase; Q96RU2; purified USP28, Ub-rhodamine cleavage fluorescence, 30 min; inhibition, % at 25 µM; 47,000 tested, 3% active
USP17 block – human USP17-like deubiquitinase inhibition; 47,000 tested, 6.5% active; inhibition, % at 50 µM; purified USP17, Ub-rhodamine cleavage fluorescence, 3 h; AID 1645855; A8MUK1
Target sequence (A8MUK1 whole entry, looked up): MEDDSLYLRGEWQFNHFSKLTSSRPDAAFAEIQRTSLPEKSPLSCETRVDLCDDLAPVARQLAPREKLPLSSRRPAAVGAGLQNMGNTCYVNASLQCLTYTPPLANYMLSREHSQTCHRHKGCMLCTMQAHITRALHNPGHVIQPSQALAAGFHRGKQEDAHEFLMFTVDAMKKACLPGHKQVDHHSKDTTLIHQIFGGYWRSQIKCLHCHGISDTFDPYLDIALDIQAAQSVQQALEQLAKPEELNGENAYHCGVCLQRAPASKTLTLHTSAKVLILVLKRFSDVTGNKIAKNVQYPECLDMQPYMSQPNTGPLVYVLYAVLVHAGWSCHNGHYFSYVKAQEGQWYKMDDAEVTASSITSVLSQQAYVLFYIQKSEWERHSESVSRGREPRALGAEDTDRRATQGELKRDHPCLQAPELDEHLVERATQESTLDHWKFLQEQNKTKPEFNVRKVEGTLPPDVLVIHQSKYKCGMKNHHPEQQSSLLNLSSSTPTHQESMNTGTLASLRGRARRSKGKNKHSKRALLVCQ
USP30 inh – inhibitors of human USP30 deubiquitinase | inhibition, % at 25 µM | 47,000 tested, 5.3% active | purified USP30, Ub-rhodamine cleavage fluorescence
* = called active by the depositor; i = inactive; . = not tested or not shown. Only some compounds are listed: those with a hit (about 11% of all), similar ones and a draw of the others. No stated cut-off is given here; in the data, active means inhibition above about 30%; inactive means the rest.

SMILES	OTUD3 block	USP28 block	USP17 block	USP30 inh
CCOC(=O)N1CCN(C(=O)CSc2ncccn2)CC1	15	7	6	17
Cn1c2ccccc2c(=O)c2c(=O)n(-c3cccc(Cl)c3)c(-c3cccs3)nc21	-7	-21	30*	-146
N#Cc1ccccc1OCC(=O)N1CCC(c2nc3ccccc3o2)CC1	18	10	32*	16
COc1ccc(CNC(=O)Cc2cccc3ccccc23)cc1OC	21	8	24	30*
CCc1cccc(NC(=O)Cc2nc(-c3cccnc3)n[nH]2)c1	-1	0	-7	-19
CCN(CC)S(=O)(=O)c1ccc2c(c1)nc(CCC(=O)Nc1ccc(C)c(Cl)c1)n2CC	1	-5	-12	39*
Cc1nc2nc(CN(C(=O)COc3ccccc3)c3ccccc3)nn2c(C)c1Cl	13	9	4	36*
CN(C)c1cc(-n2cnc(C(=O)NCc3ccccc3Cl)c2)ncn1	10	10	52*	28
O=C1CN(C(=O)COc2cccc3ccccc23)c2ccccc2N1	2	23	41*	6
CC(C)CCNC(=O)CSc1nc(-c2cccc(Cl)c2)nc2cc(=O)[nH]n12	25	18	42*	25
COc1cc(O)c2c(O)c3c(cc2c1)C[C@@]1(O)CC(=O)C(C(N)=O)=C(O)[C@@]1(O)C3=O	46*	41*	30*	-120
O=C(Nc1ccccn1)c1noc2c1CCc1sccc1-2	-9	3	37*	-51
CC(=O)N1CCC(c2cc(N3CC4(CCCCC4)OC3=O)nc(C)n2)CC1	3	1	0	1
COc1ccc(C(=O)OC(C(=O)c2c[nH]c3ccccc23)c2ccccc2)cc1[N+](=O)[O-] (stereo not drawn)	13	12	29	-5
c1cnn(-c2ccc(-c3noc(C4CCCCC4)n3)cn2)c1	-2	-1	0	-4
COc1ccc(-c2cc(=O)[nH]c(Nc3nc(C)c4cc(C)ccc4n3)n2)cc1	11	5	8	2
C=C1CCC[C@]2(C)C[C@H]3OC(=O)C(CNCCc4ccc(OC)c(OC)c4)[C@H]3CC12 (stereo partly drawn)	0	7	-11	46*
CCc1nn2c(S(=O)(=O)N3CCN(c4ccccc4)CC3)c(C)nc2s1	6	8	6	39*
COc1cc2ncnc(NCc3ccco3)c2cc1OC	3	1	8	6
Cc1nc(Nc2nnc(C)s2)cc(C2CCCN2)n1 (stereo not drawn)	0	-5	-5	1
Cc1ccc2c(Sc3ccc(Cl)cc3)c(C(=O)N3CCC4(CC3)OCCO4)[nH]c2c1	13	32*	14	19
CCOc1ccc(N2CC(CNS(=O)(=O)c3cccc(F)c3)CC2=O)cc1 (stereo not drawn)	-6	-2	-8	0
Cc1c(S(=O)(=O)N2CCCC2)cc(C(=O)Nc2ccccc2)n1C	-1	24	46*	9
CCn1cc(C(=O)Nc2ccc3ccccc3c2)c(=O)c2ccc(C)nc21	-20	-13	33*	-98
O=c1c2ccccc2n(Cc2cc(=O)n3ccccc3n2)c(=O)n1CC1CCCO1 (stereo not drawn)	-7	-2	5	13
SMILES	OTUD3 block	USP28 block	USP17 block	USP30 inh
COc1cc(C(=O)Nc2ccccc2Cc2ccccc2)cc(OC)c1OC	3	4	32*	36*
O=C(Nc1cccc(-c2nc3ccccc3[nH]2)c1)c1cc2ccccc2oc1=O	1	-3	60*	37*
COc1ccc(-c2nc3cnccc3o2)cc1NC(=O)c1cccc(F)c1	1	-9	49*	-28
COc1ccccc1Nc1ncc2c(n1)CC(C)CC2=O (stereo not drawn)	20	18	17	23
Cc1cc(C(=O)Nc2ccccc2Cl)cc2c1N(C)S(=O)(=O)c1ccccc1-2	4	12	6	23
CC1c2ccsc2CCN1S(=O)(=O)Cc1ccccc1 (stereo not drawn)	0	0	-2	-18
CCC(=O)Nc1ccc(-n2cnc(C(=O)NC3CC3)c2)nc1	-3	-6	-4	-2
CN1CC(c2nc3ccccc3n2Cc2c(Cl)cccc2Cl)CC1=O (stereo not drawn)	0	-12	.	1
O=C(CSc1ncnc2c1oc1ccccc12)Nc1cc(Cl)ccc1Cl	1	-4	-2	-5
Cc1c(-c2ccccc2)oc2c(C(=O)OCC(=O)Nc3ccccc3F)cccc2c1=O	13	1	67*	4
COc1ccccc1NC(=O)NCCc1cn(C)c2ncccc12	4	37*	-2	0
COc1ccc(Cl)cc1NC(=O)c1ccc(S(=O)(=O)N2CCCCC2)cc1	-5	-1	-14	-2
Cc1ccccc1OCC(=O)Nc1ccc2c(c1)CN(C(=O)c1ccco1)CC2	6	37*	22	26
O=C(Cc1cccc2ccccc12)N1CCC(Cc2ccccc2)CC1	19	4	20	44*
Cc1ccc(-n2c(SCc3ccc(C#N)cc3)nnc2-c2ccccn2)cc1	16	18	21	38*
O=S(=O)(c1ccc(Cl)c(Cl)c1)N1CCN(c2ccnc3cc(Cl)ccc23)CC1	-3	-10	-18	-2
O=C(Nc1ccccc1)C1CCCN(C(=O)c2cc3ccccc3[nH]2)C1 (stereo not drawn)	13	9	60*	33*
O=C(Cn1c(-c2ccccc2)ncc(C(=O)NC2CC2)c1=O)Nc1ccccc1	20	27	36*	73*
COc1cc(OC)c2c(=O)cc(-c3ccccc3)oc2c1OC	10	4	1	37*
COc1ccc(NC(=O)c2ccc(-c3ccc(N4CCOCC4)nn3)cc2)c(OC)c1	-4	-5	-4	18
CNc1nc(C(N)=O)c(NC(=O)c2ccc(C)c(F)c2)s1	-9	-3	-2	-3
COCCCn1c(C(=O)NCCC(C)C)cc2c(=O)n3ccccc3nc21	17	21	32*	34*
CCOC(=O)N1CCN(C(=O)c2ccc(Cn3c(=O)[nH]c4cc(OC)c(OC)cc4c3=O)cc2)CC1	-3	-14	-12	-16
Cc1nc2ccccn2c(=O)c1NC(=O)Cc1ccc(Cl)cc1	2	0	1	11
O=C(NCc1nc2ccccc2[nH]1)c1cccc(S(=O)(=O)N2CCc3ccccc32)c1	13	29	31*	59*
Cc1ccc(N2CCCn3c2nc2c3c(=O)n(CCCc3ccccc3)c(=O)n2C)cc1	6	1	0	14
CC1=C(c2ccc(F)cc2)S(=O)(=O)NC1=NCC(=O)Nc1cccc(F)c1	0	17	41*	58*
